Measured values from paper PMC7862700, “An all-to-all approach to the identification of sequence-specific readers for epigenetic DNA modifications on cytosine”.

How the values were obtained:
Assay in all cases: DAPPL (digital affinity profiling via proximity ligation, sequencing); 10 mM Tris-HCl pH 7.5, 50 mM NaCl, 1 mM DTT, 4% glycerol, room temperature, 30 min; GST-TFs on glutathione beads, 16-mer random dsDNA library, 0.1% formaldehyde crosslink after washing; high values mean tight binding
FLI1 = molecular target: T1, FLI1 (Homo sapiens, UniProt Q01543 1-452); settings: protein: recombinant; tags: N-terminal GST; dsDNA, one strand shown
T1 sequence: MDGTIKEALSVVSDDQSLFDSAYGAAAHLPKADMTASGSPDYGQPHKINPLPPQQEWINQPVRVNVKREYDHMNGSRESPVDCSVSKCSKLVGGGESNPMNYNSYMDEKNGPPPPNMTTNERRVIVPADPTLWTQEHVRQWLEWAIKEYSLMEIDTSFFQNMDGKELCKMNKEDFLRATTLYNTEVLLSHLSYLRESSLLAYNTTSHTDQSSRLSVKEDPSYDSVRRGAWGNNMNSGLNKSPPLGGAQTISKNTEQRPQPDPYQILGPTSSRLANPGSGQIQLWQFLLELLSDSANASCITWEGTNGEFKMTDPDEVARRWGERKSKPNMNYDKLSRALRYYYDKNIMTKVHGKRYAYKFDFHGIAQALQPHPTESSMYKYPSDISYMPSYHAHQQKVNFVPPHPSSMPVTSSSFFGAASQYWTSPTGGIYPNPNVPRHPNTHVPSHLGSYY
Outline: (§1)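 GST fusions of human transcription factors were expressed in yeast and captured with glutathione beads. Once given DNA barcodes and pooled alongside a tag-only sample, they were incubated for 30 min at room temperature with 200 nmole of a random double-stranded 16-mer DNA library in Tris/NaCl/DTT/glycerol buffer, then washed, crosslinked (0.1% formaldehyde), proximity-ligated, PCR-amplified and sequenced on an Illumina NextSeq500. The binding signal of each hexamer is its read frequency for a factor divided by its frequency for the tag-only sample.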

ELK1 = molecular target: T2, ELK1 (Homo sapiens, UniProt P19419 1-428); settings: protein: recombinant; tags: N-terminal GST; dsDNA, one strand shown
T2 sequence: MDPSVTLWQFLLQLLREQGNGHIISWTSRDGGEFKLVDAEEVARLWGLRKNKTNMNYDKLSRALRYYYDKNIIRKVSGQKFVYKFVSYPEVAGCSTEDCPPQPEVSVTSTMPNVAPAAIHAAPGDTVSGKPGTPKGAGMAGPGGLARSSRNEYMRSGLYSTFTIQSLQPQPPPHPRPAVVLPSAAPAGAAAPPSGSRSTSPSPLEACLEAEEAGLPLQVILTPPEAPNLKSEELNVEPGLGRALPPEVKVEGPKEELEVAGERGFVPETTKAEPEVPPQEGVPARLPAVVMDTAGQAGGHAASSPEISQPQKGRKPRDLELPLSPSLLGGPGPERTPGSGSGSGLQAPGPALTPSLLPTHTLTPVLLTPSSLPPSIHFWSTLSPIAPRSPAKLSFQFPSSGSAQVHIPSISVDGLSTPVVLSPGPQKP
Outline: as §1

GABPA = molecular target: T3, GABPA (Homo sapiens, UniProt Q06546 1-454); settings: protein: recombinant; tags: N-terminal GST; dsDNA, one strand shown
T3 sequence: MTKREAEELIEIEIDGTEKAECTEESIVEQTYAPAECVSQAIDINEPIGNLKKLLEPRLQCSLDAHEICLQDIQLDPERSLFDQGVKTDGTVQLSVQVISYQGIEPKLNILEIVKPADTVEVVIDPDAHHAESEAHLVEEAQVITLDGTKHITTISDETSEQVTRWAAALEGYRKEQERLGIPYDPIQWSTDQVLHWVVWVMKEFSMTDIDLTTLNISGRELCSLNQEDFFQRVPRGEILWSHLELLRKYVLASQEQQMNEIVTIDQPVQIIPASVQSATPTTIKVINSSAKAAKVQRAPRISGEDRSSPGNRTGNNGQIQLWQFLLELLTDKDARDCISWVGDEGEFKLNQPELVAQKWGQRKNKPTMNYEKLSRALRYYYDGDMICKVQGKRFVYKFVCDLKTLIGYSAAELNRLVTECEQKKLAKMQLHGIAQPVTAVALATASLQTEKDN
Outline: as §1

ERG = molecular target: T4, ERG (Homo sapiens, UniProt P11308 1-479); settings: protein: recombinant; tags: N-terminal GST; dsDNA, one strand shown
T4 sequence: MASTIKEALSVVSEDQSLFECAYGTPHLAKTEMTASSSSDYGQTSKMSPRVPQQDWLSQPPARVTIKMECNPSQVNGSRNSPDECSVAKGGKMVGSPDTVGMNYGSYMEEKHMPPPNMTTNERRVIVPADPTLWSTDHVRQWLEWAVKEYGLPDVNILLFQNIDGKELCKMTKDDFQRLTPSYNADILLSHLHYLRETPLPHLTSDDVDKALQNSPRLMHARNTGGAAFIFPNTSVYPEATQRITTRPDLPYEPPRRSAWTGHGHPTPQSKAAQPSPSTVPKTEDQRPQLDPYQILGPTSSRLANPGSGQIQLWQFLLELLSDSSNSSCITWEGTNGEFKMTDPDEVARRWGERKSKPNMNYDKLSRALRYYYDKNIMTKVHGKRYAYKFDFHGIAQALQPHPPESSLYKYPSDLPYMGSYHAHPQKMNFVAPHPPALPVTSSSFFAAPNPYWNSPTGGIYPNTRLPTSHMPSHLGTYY
Outline: as §1

ELF1 = ELF1 (Homo sapiens, UniProt P32519 1-619); settings: protein: recombinant; tags: N-terminal GST; dsDNA, one strand shown
Outline: as §1

EHF = molecular target: T5, EHF (Homo sapiens, UniProt Q9NZC4 1-300); settings: protein: recombinant; tags: N-terminal GST; dsDNA, one strand shown
T5 sequence: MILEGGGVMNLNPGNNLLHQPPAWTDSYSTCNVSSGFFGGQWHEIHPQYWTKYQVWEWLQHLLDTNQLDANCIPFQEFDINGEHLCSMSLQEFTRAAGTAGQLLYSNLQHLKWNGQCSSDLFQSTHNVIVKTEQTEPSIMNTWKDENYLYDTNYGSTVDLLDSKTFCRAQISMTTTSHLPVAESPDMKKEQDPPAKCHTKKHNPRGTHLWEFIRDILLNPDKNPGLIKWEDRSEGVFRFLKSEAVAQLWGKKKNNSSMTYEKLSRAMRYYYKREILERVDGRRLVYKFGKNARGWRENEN
Outline: as §1

SPI1 = SPI1 (Homo sapiens, UniProt P17947 1-270); settings: protein: recombinant; tags: N-terminal GST; dsDNA, one strand shown
Outline: as §1

SPIB = SPIB (Homo sapiens, UniProt Q01892 1-262); settings: protein: recombinant; tags: N-terminal GST; dsDNA, one strand shown
Outline: as §1

ELK3 = molecular target: T6, ELK3 (Homo sapiens, UniProt P41970 1-407); settings: protein: recombinant; tags: N-terminal GST; dsDNA, one strand shown
T6 sequence: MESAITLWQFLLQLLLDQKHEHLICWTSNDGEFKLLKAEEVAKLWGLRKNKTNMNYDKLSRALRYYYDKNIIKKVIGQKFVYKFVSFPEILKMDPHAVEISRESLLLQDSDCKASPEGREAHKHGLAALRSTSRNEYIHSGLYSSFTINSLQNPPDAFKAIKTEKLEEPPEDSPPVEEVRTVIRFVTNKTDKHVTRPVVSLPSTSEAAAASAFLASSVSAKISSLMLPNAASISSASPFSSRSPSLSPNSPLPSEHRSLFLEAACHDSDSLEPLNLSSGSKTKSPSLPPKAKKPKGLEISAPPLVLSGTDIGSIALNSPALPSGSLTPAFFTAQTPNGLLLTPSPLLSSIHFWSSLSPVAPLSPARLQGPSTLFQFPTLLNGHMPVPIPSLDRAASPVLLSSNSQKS
Outline: as §1

FEV = molecular target: T7, FEV (Homo sapiens, UniProt Q99581 1-238); settings: protein: recombinant; tags: N-terminal GST; dsDNA, one strand shown
T7 sequence: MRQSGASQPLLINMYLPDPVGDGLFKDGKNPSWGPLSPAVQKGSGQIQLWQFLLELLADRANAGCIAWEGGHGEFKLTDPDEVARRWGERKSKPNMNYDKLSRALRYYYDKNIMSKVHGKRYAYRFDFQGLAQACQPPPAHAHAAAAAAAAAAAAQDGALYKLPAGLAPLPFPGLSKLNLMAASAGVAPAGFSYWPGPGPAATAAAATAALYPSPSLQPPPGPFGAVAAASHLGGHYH
Outline: as §1

ETV5 = ETV5 (Homo sapiens, UniProt P41161 1-510); settings: protein: recombinant; tags: N-terminal GST; dsDNA, one strand shown
Outline: as §1

HSF1 = HSF1 (Homo sapiens, UniProt Q00613 1-529); settings: protein: recombinant; tags: N-terminal GST; chain copies: 3; dsDNA, one strand shown
Outline: as §1

SPIC = molecular target: T8, SPIC (Homo sapiens, UniProt Q8N5J4 1-248); settings: protein: recombinant; tags: N-terminal GST; dsDNA, one strand shown
T8 sequence: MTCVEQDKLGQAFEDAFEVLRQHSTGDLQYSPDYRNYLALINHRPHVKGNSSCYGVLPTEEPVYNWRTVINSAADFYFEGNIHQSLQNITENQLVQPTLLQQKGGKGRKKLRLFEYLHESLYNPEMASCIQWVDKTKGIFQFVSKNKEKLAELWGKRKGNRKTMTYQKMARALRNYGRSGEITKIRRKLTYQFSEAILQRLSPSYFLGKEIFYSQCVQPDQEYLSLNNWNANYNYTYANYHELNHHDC
Outline: as §1

ELF4 = ELF4 (Homo sapiens, UniProt Q99607 1-663); settings: protein: recombinant; tags: N-terminal GST; dsDNA, one strand shown
Outline: as §1

ELK4 = molecular target: T9, ELK4 (Homo sapiens, UniProt P28324-2 1-405); settings: protein: recombinant; tags: N-terminal GST; dsDNA, one strand shown
T9 sequence: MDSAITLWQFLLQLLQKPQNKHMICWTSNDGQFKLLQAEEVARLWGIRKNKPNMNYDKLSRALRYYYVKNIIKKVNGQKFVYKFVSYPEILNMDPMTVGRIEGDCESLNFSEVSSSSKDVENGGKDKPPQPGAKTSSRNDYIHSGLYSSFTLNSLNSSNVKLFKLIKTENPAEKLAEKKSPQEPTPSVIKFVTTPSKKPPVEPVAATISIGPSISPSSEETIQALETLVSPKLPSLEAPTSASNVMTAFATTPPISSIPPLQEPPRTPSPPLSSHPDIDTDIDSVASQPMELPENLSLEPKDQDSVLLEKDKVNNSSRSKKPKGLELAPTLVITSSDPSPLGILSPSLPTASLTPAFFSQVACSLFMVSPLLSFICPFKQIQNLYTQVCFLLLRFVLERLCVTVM
Outline: as §1

ETV2 = molecular target: T10, ETV2 (Homo sapiens, UniProt O00321 1-342); settings: protein: recombinant; tags: N-terminal GST; dsDNA, one strand shown
T10 sequence: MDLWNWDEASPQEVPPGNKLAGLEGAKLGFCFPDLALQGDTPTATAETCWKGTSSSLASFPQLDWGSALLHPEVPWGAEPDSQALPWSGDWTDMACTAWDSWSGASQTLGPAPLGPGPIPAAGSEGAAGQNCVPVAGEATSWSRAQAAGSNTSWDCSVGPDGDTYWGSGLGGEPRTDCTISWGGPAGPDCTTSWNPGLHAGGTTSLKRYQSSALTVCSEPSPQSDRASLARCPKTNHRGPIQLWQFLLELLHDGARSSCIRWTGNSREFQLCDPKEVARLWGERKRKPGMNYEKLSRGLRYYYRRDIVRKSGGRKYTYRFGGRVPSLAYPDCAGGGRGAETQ
Outline: as §1

ELF3 = molecular target: T11, ELF3 (Homo sapiens, UniProt P78545 1-371); settings: protein: recombinant; tags: N-terminal GST; dsDNA, one strand shown
T11 sequence: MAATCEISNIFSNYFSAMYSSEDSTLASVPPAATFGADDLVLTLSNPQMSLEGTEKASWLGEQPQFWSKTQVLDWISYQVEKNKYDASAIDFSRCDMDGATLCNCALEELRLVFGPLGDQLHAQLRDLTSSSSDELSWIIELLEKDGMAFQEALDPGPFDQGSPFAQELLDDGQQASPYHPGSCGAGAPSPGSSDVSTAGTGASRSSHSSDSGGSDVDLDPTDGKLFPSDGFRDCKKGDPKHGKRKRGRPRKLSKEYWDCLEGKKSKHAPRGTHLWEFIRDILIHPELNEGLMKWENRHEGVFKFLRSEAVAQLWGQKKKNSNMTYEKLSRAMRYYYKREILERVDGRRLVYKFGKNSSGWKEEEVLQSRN
Outline: as §1

CRX = CRX (Homo sapiens, UniProt O43186 1-299); settings: protein: recombinant; tags: N-terminal GST; dsDNA, one strand shown
Outline: as §1

ETV1 = ETV1 (Homo sapiens, UniProt P50549 1-477); settings: protein: recombinant; tags: N-terminal GST; dsDNA, one strand shown
Outline: as §1

Sequence of HSF1 (Q00613 whole entry): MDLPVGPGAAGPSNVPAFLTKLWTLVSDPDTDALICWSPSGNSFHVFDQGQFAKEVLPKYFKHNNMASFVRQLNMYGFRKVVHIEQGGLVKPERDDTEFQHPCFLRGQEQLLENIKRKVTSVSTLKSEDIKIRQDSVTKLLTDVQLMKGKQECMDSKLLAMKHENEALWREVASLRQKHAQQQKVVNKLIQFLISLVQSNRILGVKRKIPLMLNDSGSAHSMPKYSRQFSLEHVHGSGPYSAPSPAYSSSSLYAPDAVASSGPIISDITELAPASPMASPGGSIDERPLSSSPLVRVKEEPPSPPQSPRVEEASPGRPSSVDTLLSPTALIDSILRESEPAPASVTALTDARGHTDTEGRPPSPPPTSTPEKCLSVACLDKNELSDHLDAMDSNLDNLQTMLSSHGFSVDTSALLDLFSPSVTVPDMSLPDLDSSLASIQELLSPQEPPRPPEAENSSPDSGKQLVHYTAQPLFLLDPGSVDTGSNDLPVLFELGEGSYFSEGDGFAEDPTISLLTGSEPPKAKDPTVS
Sequence of SPIB (Q01892 whole entry): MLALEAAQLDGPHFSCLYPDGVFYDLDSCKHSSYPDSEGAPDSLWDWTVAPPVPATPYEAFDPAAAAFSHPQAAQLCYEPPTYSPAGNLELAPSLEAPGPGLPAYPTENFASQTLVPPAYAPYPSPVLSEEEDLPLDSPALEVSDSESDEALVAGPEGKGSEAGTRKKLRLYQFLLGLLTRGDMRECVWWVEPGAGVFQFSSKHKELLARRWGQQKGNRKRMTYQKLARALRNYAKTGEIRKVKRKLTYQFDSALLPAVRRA
Sequence of CRX (O43186 whole entry): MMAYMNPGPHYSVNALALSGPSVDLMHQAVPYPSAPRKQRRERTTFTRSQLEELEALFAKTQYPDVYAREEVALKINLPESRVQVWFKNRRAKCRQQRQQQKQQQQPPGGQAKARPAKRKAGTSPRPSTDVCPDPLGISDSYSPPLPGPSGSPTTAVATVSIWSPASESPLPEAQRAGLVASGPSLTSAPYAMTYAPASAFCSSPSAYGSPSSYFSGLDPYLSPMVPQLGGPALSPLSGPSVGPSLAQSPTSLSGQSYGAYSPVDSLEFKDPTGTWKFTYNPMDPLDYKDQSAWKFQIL
Sequence of ETV5 (P41161 whole entry): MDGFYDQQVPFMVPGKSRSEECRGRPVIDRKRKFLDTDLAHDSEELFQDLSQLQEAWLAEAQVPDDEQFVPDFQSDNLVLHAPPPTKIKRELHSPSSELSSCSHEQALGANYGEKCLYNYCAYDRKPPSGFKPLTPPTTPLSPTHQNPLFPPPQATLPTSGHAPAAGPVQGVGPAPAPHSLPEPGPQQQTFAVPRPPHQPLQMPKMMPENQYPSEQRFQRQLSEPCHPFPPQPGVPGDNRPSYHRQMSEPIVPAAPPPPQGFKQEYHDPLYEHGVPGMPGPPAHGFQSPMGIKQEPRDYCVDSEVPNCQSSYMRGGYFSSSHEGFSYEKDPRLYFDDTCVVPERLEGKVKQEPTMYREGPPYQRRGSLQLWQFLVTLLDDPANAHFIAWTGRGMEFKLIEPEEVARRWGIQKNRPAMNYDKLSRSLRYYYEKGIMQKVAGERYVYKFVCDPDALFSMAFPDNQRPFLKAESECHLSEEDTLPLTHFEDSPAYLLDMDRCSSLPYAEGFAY
Sequence of ETV1 (P50549 whole entry): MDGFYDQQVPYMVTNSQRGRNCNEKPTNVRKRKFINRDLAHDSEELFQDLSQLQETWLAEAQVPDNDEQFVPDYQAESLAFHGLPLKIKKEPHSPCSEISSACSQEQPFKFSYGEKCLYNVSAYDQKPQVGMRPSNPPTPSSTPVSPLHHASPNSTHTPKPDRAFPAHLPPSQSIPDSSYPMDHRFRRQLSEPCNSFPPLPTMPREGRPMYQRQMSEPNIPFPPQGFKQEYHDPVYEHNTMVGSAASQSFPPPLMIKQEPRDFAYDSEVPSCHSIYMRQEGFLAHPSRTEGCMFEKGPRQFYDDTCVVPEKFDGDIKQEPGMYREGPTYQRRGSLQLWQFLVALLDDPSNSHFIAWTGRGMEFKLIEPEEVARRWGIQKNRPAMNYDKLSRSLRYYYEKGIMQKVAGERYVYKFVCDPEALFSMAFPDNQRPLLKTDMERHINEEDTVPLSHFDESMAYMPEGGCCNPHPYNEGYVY
Sequence of ELF1 (P32519 whole entry): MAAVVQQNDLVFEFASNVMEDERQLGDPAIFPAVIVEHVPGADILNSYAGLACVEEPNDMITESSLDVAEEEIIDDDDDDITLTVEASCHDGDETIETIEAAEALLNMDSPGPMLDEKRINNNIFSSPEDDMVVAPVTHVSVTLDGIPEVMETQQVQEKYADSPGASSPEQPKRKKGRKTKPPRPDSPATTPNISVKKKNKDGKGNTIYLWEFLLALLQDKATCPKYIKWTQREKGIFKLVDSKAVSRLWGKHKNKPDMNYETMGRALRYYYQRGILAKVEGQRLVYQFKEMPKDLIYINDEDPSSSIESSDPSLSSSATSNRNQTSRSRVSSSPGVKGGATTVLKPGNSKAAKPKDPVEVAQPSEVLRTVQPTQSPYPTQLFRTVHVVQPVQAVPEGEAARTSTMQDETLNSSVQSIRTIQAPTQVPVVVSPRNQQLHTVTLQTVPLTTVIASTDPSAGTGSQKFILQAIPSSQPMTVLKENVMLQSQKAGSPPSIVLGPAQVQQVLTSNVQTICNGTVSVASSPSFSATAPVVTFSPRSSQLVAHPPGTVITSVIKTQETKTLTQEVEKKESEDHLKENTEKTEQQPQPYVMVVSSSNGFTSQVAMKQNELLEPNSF
Sequence of ELF4 (Q99607 whole entry): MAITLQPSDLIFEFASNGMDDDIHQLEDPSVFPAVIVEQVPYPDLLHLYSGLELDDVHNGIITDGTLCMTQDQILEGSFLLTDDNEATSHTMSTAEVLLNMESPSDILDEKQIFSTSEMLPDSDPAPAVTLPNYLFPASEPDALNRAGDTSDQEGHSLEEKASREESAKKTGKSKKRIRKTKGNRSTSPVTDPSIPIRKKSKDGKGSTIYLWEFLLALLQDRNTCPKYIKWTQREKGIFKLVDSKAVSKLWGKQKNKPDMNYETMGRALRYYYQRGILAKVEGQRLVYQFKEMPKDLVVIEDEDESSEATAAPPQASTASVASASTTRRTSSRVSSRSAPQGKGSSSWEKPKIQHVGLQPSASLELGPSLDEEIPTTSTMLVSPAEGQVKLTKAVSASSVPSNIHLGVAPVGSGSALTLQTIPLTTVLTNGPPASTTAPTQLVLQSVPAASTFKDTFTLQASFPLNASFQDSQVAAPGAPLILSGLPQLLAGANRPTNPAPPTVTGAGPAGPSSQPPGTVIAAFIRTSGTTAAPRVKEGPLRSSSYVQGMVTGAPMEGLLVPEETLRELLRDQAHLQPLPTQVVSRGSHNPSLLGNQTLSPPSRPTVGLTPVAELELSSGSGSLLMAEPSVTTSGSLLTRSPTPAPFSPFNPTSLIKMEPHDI

Sequence: TTACTC
- binding signal (FLI1): 1.31 fold enrichment (6-mer frequency, TF over GST control)
- binding signal (ELK1): 1.24 fold enrichment (6-mer frequency, TF over GST control)
- binding signal (GABPA): 1.26 fold enrichment (6-mer frequency, TF over GST control)
- binding signal (ERG): 1.19 fold enrichment (6-mer frequency, TF over GST control)
- binding signal (ELF1): 1.24 fold enrichment (6-mer frequency, TF over GST control)
- binding signal (EHF): 1.34 fold enrichment (6-mer frequency, TF over GST control)
- binding signal (SPI1): 1.32 fold enrichment (6-mer frequency, TF over GST control)
- binding signal (SPIB): 1.24 fold enrichment (6-mer frequency, TF over GST control)
- binding signal (ELK3): 1.26 fold enrichment (6-mer frequency, TF over GST control)
- binding signal (FEV): 1.21 fold enrichment (6-mer frequency, TF over GST control)
- binding signal (ETV5): 1.24 fold enrichment (6-mer frequency, TF over GST control)
- binding signal (HSF1): 1.49 fold enrichment (6-mer frequency, TF over GST control)
- binding signal (SPIC): 1.24 fold enrichment (6-mer frequency, TF over GST control)
- binding signal (ELF4): 1.29 fold enrichment (6-mer frequency, TF over GST control)
- binding signal (ELK4): 1.34 fold enrichment (6-mer frequency, TF over GST control)
- binding signal (ETV2): 1.37 fold enrichment (6-mer frequency, TF over GST control)
- binding signal (ELF3): 1.43 fold enrichment (6-mer frequency, TF over GST control)
- binding signal (CRX): 1.91 fold enrichment (6-mer frequency, TF over GST control)
- binding signal (ETV1): 1.32 fold enrichment (6-mer frequency, TF over GST control)
